Unmarked numbers belong to inactive results. How the calls were made is not given here.
molecular target: Pantothenate synthetase (Mycobacterium tuberculosis (strain ATCC 25618 / H37Rv)) (UniProt P9WIL5); assay: Coupled enzyme confirmation of inhibitors against recombinant Mtb PanC (AID 375); settings: coupled enzyme assay; at 10 µM, stronger effect = higher value;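 further: 0% = full reaction with vehicle and 100% = no enzyme background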
Sequence (P9WIL5 whole entry, looked up): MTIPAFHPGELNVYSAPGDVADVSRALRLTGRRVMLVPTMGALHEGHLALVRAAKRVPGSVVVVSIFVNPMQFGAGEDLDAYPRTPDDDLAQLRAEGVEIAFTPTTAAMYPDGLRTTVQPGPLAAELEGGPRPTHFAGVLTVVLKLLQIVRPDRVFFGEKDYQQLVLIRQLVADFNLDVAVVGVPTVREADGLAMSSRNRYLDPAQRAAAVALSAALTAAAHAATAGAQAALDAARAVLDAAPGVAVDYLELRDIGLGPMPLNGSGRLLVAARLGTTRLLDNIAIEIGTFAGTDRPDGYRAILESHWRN

Compared with `CCOC(=O)N1CCC(NC(=O)c2ccc3c(c2)sc2nc(-c4cccc(OC)c4)cn23)CC1`, `CCOC(=O)N1CCC(Nc2ncnc3c2cnn3-c2ccc(C)cc2C)CC1` is higher in inhibition: 0% for the first, 3% for the second.

`O=C1C2CC=C(Cl)CC2C(=O)N1CNc1ccccn1` (stereo not given) and `CCc1ccccc1N1CC23C=CC(O2)C(C(=O)O)C3C1=O` (stereo not given) are the same in inhibition: 0% for the first, 0% for the second.

Compared with `Cc1c(C(=O)O)sc2ncn(C)c(=O)c12`, `CCCCCn1c2nc3ccccc3nc2c2c(=O)n(CC(C)C)cnc21` is higher in inhibition: 0% for the first, 7% for the second.

Compared with `CCOC(=O)N1CCN(C(=O)COc2cc(=O)n(C)c3ccccc23)CC1`, `CCOc1ccccc1C1NC(=O)NC(C)=C1C(=O)OC1CCCC1C` (stereo not given) is higher in inhibition: 0% for the first, 2% for the second.

`O=C(C1CCCO1)N1CCN(S(=O)(=O)c2ccccc2)CC1` (stereo not given) and `O=C(NC1CCCCC1)C1CC(O)CN1C(=O)OCc1ccccc1` (stereo not given) are the same in inhibition: 0% for the first, 0% for the second.

Going from `Nc1nc(N2CCN(C/C=C/c3ccccc3)CC2)nc2ccccc12` to `c1ccc(CN2C3=NCCCN3c3ccccc32)cc1`, the inhibition falls from 7% to 0%.

Compared with `O=C(c1ccc(CNS(=O)(=O)c2cccc(C(F)(F)F)c2)cc1)N1CCOCC1`, `CCC(=O)c1ccc(OCCN2CCOCC2)cc1` is higher in inhibition: 0% for the first, 4% for the second.

`CCc1ccc(N2CC34C=CC(O3)C(C(=O)OC)C4C2=O)cc1` (stereo not given) and `CC(OC(=O)c1ccco1)C(=O)NCc1cccs1` (stereo not given) are the same in inhibition: 0% for the first, 0% for the second.

`O=C(NCCSc1c[nH]c2ccccc12)c1ccco1` and `O=C(CN1C(=O)COc2ccccc21)NCCCN1CCN(Cc2ccccc2)CC1` are the same in inhibition: 0% for the first, 0% for the second.

First: Cc1ccc2c(Cl)cc(Cl)c(OCc3c(C)noc3C)c2n1
Second: Cc1ccc(NC(=O)COc2nc(C)cs2)cc1
The inhibition of the first is lower: 0% for the first, 1% for the second.

`COc1cc(NC(=O)Cc2ccccc2OC)cc(OC)c1` and `Cc1cc(NS(=O)(=O)c2ccc(NC(=O)COc3ccccc3C(C)C)cc2)no1` are the same in inhibition: 0% for the first, 0% for the second.

First: O=C1c2ccccc2C(Nc2ccc3c(c2)OCCO3)N1Cc1ccco1 (stereo not given)
Second: c1ccc(Cc2nn3c(Cn4cnc5ccccc54)nnc3s2)cc1
The inhibition of the first is lower: 0% for the first, 4% for the second.

Compared with `Cc1ccc(S(=O)(=O)NCCOC(=O)Nc2sc(=S)n(C)c2C)cc1`, `CCCC(C)C(=O)Nc1ccc(C(N)=O)cc1` (stereo not given) is higher in inhibition: 0% for the first, 3% for the second.

`COc1ccc(Cn2nnnc2C(c2ccccn2)N2CCN(c3cc(Cl)ccc3C)CC2)cc1` (stereo not given) and `Cn1c(=O)[nH]c(=O)c2c1nc(N1CCNCC1)n2CCOc1ccccc1` are the same in inhibition: 0% for the first, 0% for the second.

Going from `Cc1cc(C)cc(NC(=O)CSc2nnc(Cc3cccn3C)n2-c2ccc(F)cc2)c1` to `Cc1csc(NC(=O)CSc2nnc(Cc3cccn3C)n2-c2ccc(F)cc2)n1`, the inhibition falls from 6% to 0%.

First: C[C@@H]1C[C@H](O)c2cc(Cl)ccc2N1
Second: Cc1ccc(N=Cc2ccc[nH]2)c(O)c1
The inhibition of the first is higher: 8% for the first, 0% for the second.

Compared with `Oc1ccc(-c2onc(C(F)(F)F)c2-c2cscn2)c(O)c1`, `COc1ccc2c(c1)CCc1c(C(=O)NCc3cccnc3)noc1-2` is lower in inhibition: 2% for the first, 0% for the second.

First: O=C(Nc1nncs1)c1ccccc1NS(=O)(=O)c1cccs1
Second: CCn1c(SCC(=O)Nc2ccc(C(C)=O)cc2)nc2ccccc21
The inhibition of the first is lower: 0% for the first, 3% for the second.

`COC(=O)c1cc(Br)c(=O)n(CCC2=CCCCC2)c1` and `Cc1ccc(N2CC(C)Cn3c2nc2c3c(=O)n(CC(=O)OCc3ccccc3)c(=O)n2C)cc1C` (stereo not given) are the same in inhibition: 0% for the first, 0% for the second.

`COc1ccccc1OCCCCNCCO` and `C/C(Cl)=C/Cn1c(SCc2ccc(Cl)cc2)nc2c1c(=O)[nH]c(=O)n2C` are the same in inhibition: 0% for the first, 0% for the second.
